Measured values taken from PubChem BioAssay.
Calls of active or inactive are those of the source.

What was measured:
[1] = system: Human papillomavirus type 1a protein E7 (residues 44-93); assay: HPV1a E7 fragment binders on microarrays, primary screen, biochemical, small-molecule microarray, residues 44-93, 635 nm fluorescence (AID 1108); conditions: small-molecule microarray binding, fluorescence 635 nm; higher = more signal;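 also: E7 fragment applied at 1 µg/mL in TBST for 1 h at 4 C; score combines spot fluorescence with its signal to noise ratio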
[2] = modulators of HCV replicon luciferase signal, primary screen, HCV replication inhibitor project, Huh7 cells, luciferase reporter (AID 1109); conditions: 48 h, higher = more signal;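 also: huh7 hepatoma cells harbouring a luciferase neomycin HCV replicon reporter; luciferase luminescence as measure of HCV replicon replication; test concentration not given here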
[3] = target: Left-right determination factor 2 (Homo sapiens) (UniProt O00292); assay: LEFTY2 binders on small-molecule microarrays, primary screen, biochemical, small-molecule microarray, 635 nm fluorescence scan (AID 1110); conditions: LEFTY2 binding, higher = more signal
[4] = target: Calmodulin-1 (Homo sapiens) (UniProt P0DP23); assay: CALM1 binders on microarrays, EGTA buffer, profiling panel, biochemical, small-molecule microarray, Cy5-labelled CALM1 (AID 1111); conditions: Cy5-CALM1 binding fluorescence, higher = more signal;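 also: labelled calmodulin applied in Tris saline Tween buffer holding calcium plus EGTA and DTT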
[5] = target: Calmodulin-1 (Homo sapiens) (UniProt P0DP23); assay: calcium-bound CALM1 binders on microarrays, profiling panel, artefact control for SMM control-protein annotation, biochemical, small-molecule microarray, Cy5-labelled CALM1, plus calcium (AID 1112); conditions: Cy5-CALM1 binding fluorescence, higher = more signal;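 also: score merges spot fluorescence with signal to noise from triplicate slides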
[6] = small-molecule microarray binders of probe aWnt5a, primary screen, biochemical, biotinylated probe, 635/667 nm fluorescence (AID 1113); conditions: higher = more signal;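 also: score merges 667 nm fluorescence intensity with signal-to-noise per printed feature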
[7] = small-molecule microarray binders of probe aShh, primary screen, biochemical, biotinylated probe, 635/667 nm fluorescence (AID 1114); conditions: higher = more signal;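 also: probe is biotin-labelled aShh protein from a stem cell growth factor screen; measures binding of labelled protein to compounds printed on the slide; score merges feature fluorescence at 667 nm with signal-to-noise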
[8] = small-molecule microarray binders of probe aNog, primary screen, biochemical, biotinylated probe, 635/667 nm fluorescence (AID 1115); conditions: higher = more signal;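 also: probe is biotinylated aNog protein used at 0.15 µg/mL for 1 h at 4 C; z-score combines 667 nm fluorescence of each spot with its signal to noise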
[9] = target: Torsin-1A-interacting protein 1 (Homo sapiens) (UniProt Q5JTV8); assay: LAP1 binders from COS7 cell lysate, primary screen, small-molecule microarray, 635/667 nm fluorescence (AID 1116); conditions: COS7-hLAP1 lysate binding, 635 nm fluorescence, higher = more signal
[10] = target: Alpha-bungarotoxin (Bungarus multicinctus) (UniProt P60615); assay: alpha-bungarotoxin binders on microarray, profiling panel, artefact control for SMM control protein annotation, biochemical, small-molecule microarray, Alexa647 label, 635/667 nm fluorescence (AID 1117); conditions: alpha-BTX-A647 binding fluorescence, higher = more signal
[11] = target: Albumin (Bos taurus) (UniProt P02769); assay: bovine serum albumin binders on microarray, profiling panel, artefact control for SMM control protein annotation, biochemical, small-molecule microarray, Alexa647 label, 635/667 nm fluorescence (AID 1118); conditions: BSA-A647 binding, fluorescence 635 nm, higher = more signal;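 also: score merges 667 nm emission intensity and signal-to-noise per printed compound spot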
[12] = small-molecule microarray binders of probe aXIP, primary screen, biochemical, NeuroSMM set, 635/667 nm fluorescence (AID 1119); conditions: higher = more signal, called active from +8 up or from −8 down;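 also: probe is the protein aXip251-270 applied at 1 µg/mL to compound-printed slides; binding of probe to printed compounds measured as 667 nm fluorescence plus signal to noise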
[13] = small-molecule binders of probe aNOTCH3, primary screen, biochemical, small-molecule microarray, 635/667 nm fluorescence (AID 1120); conditions: higher = more signal;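 also: probe is a biotin-tagged antibody raised against NOTCH3 rather than NOTCH3 protein; score merges spot fluorescence near 667 nm with spot signal to noise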
[14] = small-molecule binders of probe aNOTCH2, primary screen, biochemical, small-molecule microarray, 635/667 nm fluorescence (AID 1121); conditions: higher = more signal;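 also: score merges feature fluorescence read at 667 nm with its signal to noise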
[15] = target: Carbonic anhydrase 2 (Homo sapiens) (UniProt P00918); assay: CAII small-molecule binders, profiling panel, biochemical, small-molecule microarray, Alexa647-labelled CAII (AID 1122); conditions: CAII-A647 binding fluorescence, higher = more signal
[16] = COS7 lysate on small-molecule microarray, probe aHis, 635 nm (AID 1123); conditions: COS7 cell lysate, fluorescence, higher = more signal;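 also: z-score combines 667nm fluorescence intensity with signal-to-noise per printed compound spot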
[17] = compound binding in COS7 lysate, probe aLAP1, primary screen, cell lysate, small-molecule microarray (AID 1124); conditions: probe aLAP1, fluorescence, higher = more signal;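 also: lysate comes from COS7 cells expressing LAP1 and is applied at 0.3 µg/mL; score merges spot fluorescence near 667 nm with signal-to-noise over triplicate slides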
[18] = system: Sam68 (KHDRBS1); assay: Sam68 small-molecule binders, primary screen, biochemical, small-molecule microarray, 635 nm fluorescence (AID 1125); conditions: small-molecule microarray binding, higher = more signal;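 also: score merges 667 nm channel intensity with signal to noise over triplicate slides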
[19] = system: Chordin-like protein 2 (CHRDL2); assay: CHRDL2 small-molecule binders, primary screen, biochemical, small-molecule microarray, 635 nm fluorescence (AID 1126); conditions: small-molecule microarray binding, fluorescence 635 nm; higher = more signal;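 also: printed compound slides probed with Chrdl2 protein at 4 µg/mL for 1 h at 4 C; score merges 667 nm emission intensity with signal to noise over three replicate slides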
[20] = target: Concanavalin-A (Canavalia ensiformis) (UniProt P02866); assay: ConA small-molecule binders, primary screen, artefact control for SMM control protein annotation, biochemical, small-molecule microarray, Alexa647 label, 635 nm (AID 1127); conditions: ConA-A647 binding fluorescence, higher = more signal;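 also: z combines 667 nm emission intensity with signal-to-noise across three replicate slides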
Concanavalin-A (Canavalia ensiformis), sequence (P02866 whole entry, looked up): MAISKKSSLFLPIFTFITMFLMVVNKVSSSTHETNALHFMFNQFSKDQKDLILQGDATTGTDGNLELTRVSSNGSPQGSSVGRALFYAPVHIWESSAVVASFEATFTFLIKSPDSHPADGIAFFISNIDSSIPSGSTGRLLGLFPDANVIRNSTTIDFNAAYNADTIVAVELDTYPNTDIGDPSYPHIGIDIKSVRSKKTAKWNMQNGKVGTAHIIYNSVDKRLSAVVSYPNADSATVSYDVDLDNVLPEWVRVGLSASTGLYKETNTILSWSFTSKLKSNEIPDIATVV

Alpha-bungarotoxin (Bungarus multicinctus), sequence (P60615 whole entry, looked up): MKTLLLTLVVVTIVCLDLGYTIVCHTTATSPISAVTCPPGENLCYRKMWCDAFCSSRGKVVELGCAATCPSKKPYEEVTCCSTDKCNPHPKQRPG
Albumin (Bos taurus), sequence (P02769 whole entry, looked up): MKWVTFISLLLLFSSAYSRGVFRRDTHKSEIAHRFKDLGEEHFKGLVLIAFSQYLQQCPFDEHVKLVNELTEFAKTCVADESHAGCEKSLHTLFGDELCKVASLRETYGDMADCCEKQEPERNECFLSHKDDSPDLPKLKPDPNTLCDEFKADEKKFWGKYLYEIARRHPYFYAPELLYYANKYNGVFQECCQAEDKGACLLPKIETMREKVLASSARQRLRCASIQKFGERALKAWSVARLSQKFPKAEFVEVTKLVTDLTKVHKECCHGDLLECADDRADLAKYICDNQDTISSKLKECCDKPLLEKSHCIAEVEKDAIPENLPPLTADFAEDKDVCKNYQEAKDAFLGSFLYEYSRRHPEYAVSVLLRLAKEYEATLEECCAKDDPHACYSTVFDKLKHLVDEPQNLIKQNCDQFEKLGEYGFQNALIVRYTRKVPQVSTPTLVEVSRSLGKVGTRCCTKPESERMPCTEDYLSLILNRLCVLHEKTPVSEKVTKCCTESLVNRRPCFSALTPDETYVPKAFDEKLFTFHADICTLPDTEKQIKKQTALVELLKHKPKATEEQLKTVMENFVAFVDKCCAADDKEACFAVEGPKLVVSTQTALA
Torsin-1A-interacting protein 1 (Homo sapiens), sequence (Q5JTV8 whole entry, looked up): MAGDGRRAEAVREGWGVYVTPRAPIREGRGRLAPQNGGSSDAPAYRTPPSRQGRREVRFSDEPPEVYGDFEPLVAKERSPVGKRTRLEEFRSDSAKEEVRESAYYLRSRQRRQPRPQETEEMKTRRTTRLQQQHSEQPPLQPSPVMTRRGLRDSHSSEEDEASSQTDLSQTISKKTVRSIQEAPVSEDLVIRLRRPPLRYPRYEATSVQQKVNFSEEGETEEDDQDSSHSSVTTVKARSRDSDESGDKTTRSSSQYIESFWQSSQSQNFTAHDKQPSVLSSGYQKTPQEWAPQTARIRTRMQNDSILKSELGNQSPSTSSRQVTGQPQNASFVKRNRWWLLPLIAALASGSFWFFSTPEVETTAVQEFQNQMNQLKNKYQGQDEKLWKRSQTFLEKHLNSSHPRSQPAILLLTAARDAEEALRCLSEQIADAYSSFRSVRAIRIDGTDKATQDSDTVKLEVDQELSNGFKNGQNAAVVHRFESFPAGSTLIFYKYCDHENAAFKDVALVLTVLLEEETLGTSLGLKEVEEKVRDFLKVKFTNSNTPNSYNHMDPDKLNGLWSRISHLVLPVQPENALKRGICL
Left-right determination factor 2 (Homo sapiens), sequence (O00292 whole entry, looked up): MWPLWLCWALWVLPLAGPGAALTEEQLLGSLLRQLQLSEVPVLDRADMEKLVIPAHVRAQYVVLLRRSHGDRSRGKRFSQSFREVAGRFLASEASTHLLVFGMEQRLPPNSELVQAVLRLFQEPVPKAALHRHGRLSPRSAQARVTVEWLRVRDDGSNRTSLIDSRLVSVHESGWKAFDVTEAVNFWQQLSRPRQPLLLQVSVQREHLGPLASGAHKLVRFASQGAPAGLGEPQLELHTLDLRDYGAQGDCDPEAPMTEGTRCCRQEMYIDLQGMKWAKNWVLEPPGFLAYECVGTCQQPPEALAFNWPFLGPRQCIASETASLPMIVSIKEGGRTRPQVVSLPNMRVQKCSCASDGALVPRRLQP

O=C1O[C@@H](c2ccccc2)[C@@H](c2ccccc2)N2[C@@H](c3ccc(OCCO)cc3)[C@]3(C(=O)Nc4ccc(C#CCCO)cc43)[C@@H](C(=O)N3CCCCCCC3)[C@H]12
composite z-score [1]: -0.516
z-score [2]: -0.777
composite z-score [3]: 1.07
composite z-score [4]: 2.62
composite z-score [5]: 1.06
composite z-score [6]: 0.935
composite z-score [7]: 2.18
composite z-score [8]: 2.81
composite z-score [9]: 4.07
composite z-score [10]: 2.78
composite z-score [11]: 0.259
composite Z-score [12]: 7.58 (inactive)
composite z-score [13]: 1.66
composite z-score [14]: 0.745
composite z-score [15]: 0.896
composite z-score [16]: 3.6
composite z-score [17]: 1.02
composite z-score [18]: 1.3
composite z-score [19]: 1.25
composite z-score [20]: 1.15

COc1ccc(O[C@H]2C=C[C@@H](c3ccccc3)O[C@@H]2COC(=O)N2CCCCC2)cc1
composite z-score [1]: -0.57
z-score [2]: -1.34
composite z-score [3]: -0.0284
composite z-score [4]: -0.781
composite z-score [5]: -1.33
composite z-score [6]: -0.0512
composite z-score [7]: -0.0146
composite z-score [8]: -0.267
composite z-score [9]: 0.323
composite z-score [10]: -0.195
composite z-score [11]: -0.725
composite Z-score [12]: 0.0229 (inactive)
composite z-score [13]: -0.131
composite z-score [14]: -0.111
composite z-score [15]: -0.29
composite z-score [16]: -0.482
composite z-score [17]: 0.0033
composite z-score [18]: -0.907
composite z-score [19]: 0.387
composite z-score [20]: -0.578

COC(=O)C1=C(C)N(Cc2ccccc2)[C@]23O[C@](C(=O)OC)(C(=O)N2[C@@H]1c1ccccc1)[C@H]1CCOC(=O)[C@H]13
composite z-score [1]: 0.0415
z-score [2]: 0.233
composite z-score [3]: 0.548
composite z-score [4]: -0.348
composite z-score [5]: -0.832
composite z-score [6]: -0.0482
composite z-score [7]: -0.0769
composite z-score [8]: 0.171
composite z-score [9]: 0.333
composite z-score [10]: 0.0003
composite z-score [11]: 0.735
composite Z-score [12]: 0.493 (inactive)
composite z-score [13]: -0.0587
composite z-score [14]: -0.131
composite z-score [15]: 0.0198
composite z-score [16]: -0.12
composite z-score [17]: 0.21
composite z-score [18]: -0.0775
composite z-score [19]: 0.702
composite z-score [20]: 0.0349

COC(=O)[C@H](C)NC(=O)CCC1CC(OC(=O)NCc2cccc3ccccc23)CC2(CCCC(COC(=O)NCCc3ccc(Cl)cc3)O2)O1 (stereo not given in full)
composite z-score [1]: 0.953
z-score [2]: -1.05
composite z-score [3]: 0.451
composite z-score [4]: 0.866
composite z-score [5]: -0.0789
composite z-score [6]: -0.0075
composite z-score [7]: -0.138
composite z-score [8]: -0.213
composite z-score [9]: 0.33
composite z-score [10]: 0.171
composite z-score [11]: 0.147
composite Z-score [12]: 0.108 (inactive)
composite z-score [13]: -0.176
composite z-score [14]: -0.0868
composite z-score [15]: 0.535
composite z-score [16]: 0.631
composite z-score [17]: -0.422
composite z-score [18]: 1.23
composite z-score [19]: -0.0578
composite z-score [20]: 0.946

COc1ccc([Si](C)(C)[C@@H]2[C@@H](CC(=O)N3CCC[C@H]3CO)O[C@]3(C(=O)N(Cc4cccc(N5CCC5=O)c4)c4ccccc43)[C@H]2C)cc1
composite z-score [1]: 1.4
z-score [2]: -2.1
composite z-score [3]: 0.162
composite z-score [4]: 0.504
composite z-score [5]: -0.098
composite z-score [6]: -0.0236
composite z-score [7]: 0.199
composite z-score [8]: 0.15
composite z-score [9]: 0.989
composite z-score [10]: 1.44
composite z-score [11]: 0.263
composite Z-score [12]: 0.188 (inactive)
composite z-score [13]: 0.239
composite z-score [14]: -0.0288
composite z-score [15]: 0.14
composite z-score [16]: 2.25
composite z-score [17]: 0.317
composite z-score [18]: 1.31
composite z-score [19]: 0.453
composite z-score [20]: 0.811

COCCCNC(=O)[C@@]1(CCS(=O)(=O)c2ccccc2)N=C(c2ccc(OCCCO)cc2)O[C@H]1c1ccccc1
composite z-score [1]: 0.432
z-score [2]: -1.2
composite z-score [3]: -0.133
composite z-score [4]: 0.361
composite z-score [5]: 0.4
composite z-score [6]: 0.525
composite z-score [7]: 0.179
composite z-score [8]: 2.11
composite z-score [9]: 2.95
composite z-score [10]: 2.44
composite z-score [11]: 0.533
composite Z-score [12]: 0.164 (inactive)
composite z-score [13]: 0.303
composite z-score [14]: 0.529
composite z-score [15]: 0.577
composite z-score [16]: 3
composite z-score [17]: 1.01
composite z-score [18]: 1.31
composite z-score [19]: -0.0021
composite z-score [20]: 0.261

[N-]=[N+]=Nc1ccccc1C[C@@]1(C(N)=O)N=C(c2ccc(OCCCO)cc2)O[C@@H]1c1ccccc1
composite z-score [1]: 0.692
z-score [2]: -2.38
composite z-score [3]: -1.09
composite z-score [4]: 1.7
composite z-score [5]: 0.824
composite z-score [6]: -0.0445
composite z-score [7]: 0.456
composite z-score [8]: 0.662
composite z-score [9]: 1.26
composite z-score [10]: 0.546
composite z-score [11]: 0.841
composite Z-score [12]: 0.0117 (inactive)
composite z-score [13]: -0.0014
composite z-score [14]: -0.0633
composite z-score [15]: 0.723
composite z-score [16]: 1.74
composite z-score [17]: 0.567
composite z-score [18]: 1.05
composite z-score [19]: -1.26
composite z-score [20]: 0.704
